Screening results deposited in PubChem by National Center for Advancing Translational Sciences (NCATS).
Anesthetic bind: binds horse apoferritin like a general anesthetic | P02791 | apoferritin/1-aminoanthracene competitive binding, fluorescence | Potency, µM (titrated, usually from 77.5 µM), without a hit: top-dose activity change, negative = displacement, hits mostly inhibitors | hit rate 0.074% among 350,000 | AID 485281; note: % is set by controls: 0 for no effect and ±100 for the full control effect; nearly all actives have a fitted effect of over 20% in size
Target sequence (P02791 2-175 limits assumed): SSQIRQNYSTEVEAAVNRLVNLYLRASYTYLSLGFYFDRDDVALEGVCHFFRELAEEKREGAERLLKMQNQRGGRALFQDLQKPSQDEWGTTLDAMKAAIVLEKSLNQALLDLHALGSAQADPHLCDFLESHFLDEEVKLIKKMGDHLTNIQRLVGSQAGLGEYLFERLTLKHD
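Steps: apoferritin (10 uM) was premixed with half-saturated 1-AMA in PBS, compounds were pin-transferred, plates stood 10 min at room temperature, fluorescence was read at 380/535 nm, and curves were fitted with a Hill equation.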
PINK1 expr mod: PINK1 expression modulation. Potency, µM (top dose mostly 76.6 µM), inactives show at the top dose activation (PINK1 increase), actives largely listed as activators. hit rate 0.2% among 410,000. AID 624263. PINK1 immunofluorescence, high-content cytometry, 24 h; active = well fitted activation curve with a large enough effect; inconclusive = small, poorly fitted or top-dose-only effect; cell line not stated here; note: % of control where 0% means no effect; nearly all actives have a fitted effect of over 65% in size
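Stable cell line treated 24 h with compounds at 5 concentrations (CCCP controls), then fixed and immunostained for PINK1 plus nuclear and cell stains; PINK1 immunofluorescence quantified by laser-scanning microplate cytometry.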
Epigenetic derep: epigenetic control regulation, reporter derepression. murine LDR cells, GFP reporter derepression, 30 h. AID 1865. hit rate 0.2% among 280,000. Potency, µM (series often up to 53.9 µM), without a hit: at the top dose GFP activation, actives largely listed as activators; note: % of control where 0% means no effect; nearly all actives have a fitted effect of over 60% in size
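Murine LDR cells carrying a silenced, genomically integrated CMV-driven GFP reporter were exposed to compound for 30 hours at 37 C. After PBS washes, GFP-positive cells (20–120 um objects) were counted by laser-scanning microplate cytometry.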
HTT aggregate: mutant huntingtin aggregation inhibition; hit rate 1.1% among 220,000; AID 1688; PC12 HttQ103-GFP aggregates, Acumen cytometry, 40 h; Potency, µM (doses to about 46.1 µM), for the others: at the top dose activity change, negative = inhibition, most hits filed as inhibitors; note: % is set by controls: 0 for no effect and ±100 for the full control effect; nearly all actives have a fitted effect of over 60% in size
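Inducible Q103 Huntingtin exon 1–GFP PC12 line, 1500 cells/well in phenol red free DMEM with 5% equine and 5% calf serum. Tebufenozide 100 nM induced expression; compounds titrated; aggregates quantified by cytometry.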
HTT ATP protect: protects HTT-Q103 PC12 cells, measured by ATP; PC12 HTT-Q103 induced, cytoprotection, ATP luminescence, 40 h; Potency, µM (series often up to 56.4 µM), inactives show cytoprotection (ATP increase), usual class: activators; hit rate 0.14% among 230,000; note: % of control where 0% means no effect; nearly all actives have a fitted effect of over 45% in size
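Quantitative HTS on tebufenozide-induced (100 nM) PC12 cells expressing HTTQ103 exon 1–GFP; compounds tested as a concentration series; survival measured via cellular ATP.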
PTAP TSG101 blk: blocks PTAP/TSG101 interaction to inhibit HIV-1 budding. Q99816. Fluorescence polarization, FITC-PTAP peptide / Tsg101 binding. Potency, µM (titrated, usually from 115 µM), without a hit: top-dose activity change, negative = inhibition, hits mostly inhibitors. 340,000 tested, under 10 active; active = well fitted inhibition curve with a large enough effect in the main read-out, with a control signal flat, not every such curve was filed as active; inconclusive = small, poorly fitted or top-dose-only effect, or effect the other way, or a change in a side signal; inactive = no such curve, though single readings can be large or run the other way; note: % of control where 0% means no effect
Target sequence (Q99816 whole entry, looked up): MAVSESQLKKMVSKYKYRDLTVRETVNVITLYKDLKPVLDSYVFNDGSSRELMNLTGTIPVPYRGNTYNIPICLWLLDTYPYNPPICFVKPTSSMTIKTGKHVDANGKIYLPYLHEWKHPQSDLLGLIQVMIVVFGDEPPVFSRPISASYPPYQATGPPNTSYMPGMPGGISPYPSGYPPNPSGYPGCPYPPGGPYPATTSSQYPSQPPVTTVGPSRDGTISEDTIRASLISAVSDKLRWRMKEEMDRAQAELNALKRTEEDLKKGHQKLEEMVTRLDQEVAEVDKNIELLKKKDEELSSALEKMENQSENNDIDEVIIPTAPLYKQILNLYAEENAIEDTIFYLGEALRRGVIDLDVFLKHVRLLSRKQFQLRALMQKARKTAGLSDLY
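Fluorescence anisotropy tracks displacement of a FITC-tagged PTAP peptide (50 nM) from the Tsg101 binding domain (10 uM), following a 20 min room-temperature incubation at pH 7.5.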
* marks the source's active call; other numbers are inactive results; ? = inconclusive; . = no result shown; [ ] = another dose, or the depositor's remark. Shown is part of a subset that was picked to be rich in hits. Unless noted, calls come from the whole dose curve; as a rule, active = well fitted curve in the direction sought with a large enough effect; inconclusive = small, poorly fitted or top-dose-only effect, or another doubt; inactive = no such curve, though single readings can be large; an effect the other way counts as inactive or inconclusive. Potency is the fitted concentration of half-maximal effect.

SMILES | Anesthetic bind | PINK1 expr mod | Epigenetic derep | HTT aggregate | HTT ATP protect | PTAP TSG101 blk
COc1ccc(C(=O)Oc2c(CN3CCOCC3)cc(Cl)c3cccnc23)cc1 | ? | 1% | 7.1µM* | ? | -102% | -3%
N#CC1=C(N)Oc2cc(O)c(C=Nc3ccccc3)cc2C1c1ccccc1 (centres undefined) | -2% | -1% | 0% | 1.6µM* | 7%[1.9 µM] | -1%
Cc1ccc(C(=O)C(c2ccccc2)N2Cc3ccccc3C2=N)cc1 (centres undefined) | 38% | 12% | ? | 16µM* | 20%[10 µM] | 0%
Nc1ncnc2c1nc(Sc1ccc(Cl)cc1)n2[C@H]1OC2COP(=O)(O)O[C@H]2[C@@H]1O (some centres undefined) | . | 1% | . | . | . | .
O=C(NCCN1Cc2ccccc2OC(c2ccccc2F)C1)c1cncs1 (centres undefined) | . | 0% | . | . | . | .
COc1ccc(-n2c(-c3ccc(Br)cc3)c[n+]3c2SC(C)C3)cc1 (centres undefined) | -8% | 6% | 3% | 10µM* | . | -9%
Nc1c(C(=O)c2ccc(Cl)cc2)sc2nsc(SCCN3CCOCC3)c12 | -4% | 22% | 20µM* | -1%[9.22 µM] | 2%[10 µM] | ?
COc1ccc(-[n+]2c(C)cc(/C=C3\Sc4ccccc4N3C)cc2C)cc1 | ? | 18% | 3.2µM* | 1.1µM* | . | 15%
COc1cc(=O)n2c(c1C(=O)NCc1ccco1)CCN(C(=O)c1ccccc1-c1ncc[nH]1)CC2 | . | 2% | . | . | . | .
Cc1ccccc1-c1cccc(CN2CCc3nnc(C(C)NC(=O)c4cccnc4)n3CC2)c1 (centres undefined) | . | 2% | . | . | . | .
COCc1c(C(=O)N2CCN(C3CCCC3)CC2)cnn1-c1ncc2c(n1)-c1ccccc1CCC2 | . | 0% | . | . | . | .
CCOc1ccc(/C=N/NC(=O)C(C)N(c2ccc(OC)cc2)S(C)(=O)=O)cc1OCC (centres undefined) | -15% | -1% | 2% | -14% | -9% | -1%
O=C(c1cccnc1)C1CCCN(Cc2ccc3c(c2)CN(C(=O)c2cccc(Cl)c2)CCO3)C1 (centres undefined) | . | 2% | . | . | . | .
O=C1N/C(=C/c2ccc(N3CCOCC3)o2)C(=O)N1c1ccccc1 | -11% | ? | ? | ? | -14%[0.074 µM] | ?
CCOc1ccccc1CN1CCN(S(=O)(=O)c2ccccc2)CC1 | 15% | -1% | -1% | . | . | .
CCCN1CNc2c(c(=O)[nH]c(=S)n2CCc2ccc(OC)cc2OC)C1 | . | 0% | . | . | . | .
CCCC[n+]1c(/C=C/c2ccc(N(C)C)cc2)sc2ccccc21 | . | 5µM* | . | . | . | .
COc1ccc2c(c1)OC(C)CN(CCNC(=O)c1cccc(N3CCNC3=O)c1)C2 (centres undefined) | . | 0% | . | . | . | .
Cc1ccccc1OCCSCc1nc2ccccc2[nH]1 | 1% | ? | 0% | 3.5µM* | 3%[10 µM] | -2%
Cc1cc(N/N=C/c2c(O)ccc3ccccc23)nc(-c2ccccc2O)n1 | 3% | 45µM* | 1% | 10µM* | 27%[10 µM] | -4%
Cc1ccc(-c2ccc(/C=N/NC(=O)CN3CCCC3)o2)cc1Cl | 18µM* | -1% | -1% | 7% | -18% | -2%
COc1cccc(-c2nnc(NC(=O)c3ccc(S(=O)(=O)N4CCOCC4)cc3)o2)c1 | -8% | -1% | 0% | 10µM* | -56% | -7%
O=C1/C(=C\c2cc([N+](=O)[O-])ccc2O)SC(=S)N1Cc1ccc(Cl)cc1 | -15% | 14µM* | . | . | . | ?
Cc1ccc(C2(c3ccc(C)cc3)CC2C(=O)Nc2ccc([N+](=O)[O-])cc2O)cc1 (centres undefined) | ? | ? | 0% | 7.1µM* | -68% | -6%
CCOc1nc(SCCOc2ccccc2)nc(N(C)C)n1 | -7% | 0% | -2% | 0.45µM* | ? | 5%
SMILES | Anesthetic bind | PINK1 expr mod | Epigenetic derep | HTT aggregate | HTT ATP protect | PTAP TSG101 blk
Cc1noc(C)c1CSCC(=O)N1CCN(c2ccc(F)cc2)CC1 | -12% | 2% | -3% | 7.9µM* | 8%[10 µM] | 0%
Cc1[nH]c2ccccc2c1SCCNC(=O)c1ccc(Br)o1 | -11% | . | 6% | 25µM* | -20%[10 µM] | -1%
COC(=O)c1ccccc1-c1cc(C)cc2c1OC(CNC(=O)c1occc1C)C2 (centres undefined) | . | 0% | . | . | . | .
O=S(=O)(Nc1cccc2cccnc12)c1ccccc1 | ? | 6% | . | . | . | 1%
Cc1ccc(-c2oc3ccccc3c(=O)c2O)cc1 | -6% | 1% | 1% | 11µM* | -13% | -5%
COC(=O)/C=C\c1cc(O)ccc1O | . | . | 0% | . | -83% | .
COc1ccc(C(=O)c2c(C(F)(F)F)oc3c2C(=O)c2ccccc2C3=O)cc1 | ? | -3% | 0% | 3.2µM* | -85% | 0%
O=C(c1cnn2c1NC(c1ccco1)CC2C(F)(F)F)N1CCN(c2cccc(Cl)c2)CC1 (centres undefined) | -19% | 0% | 0% | 22µM* | -6%[0.074 µM] | -1%
Cc1nc(C)c(C(=O)NCc2nc(-c3cccc(NC(=O)c4ccccn4)c3)oc2C)s1 | . | -1% | . | . | . | .
CC(C)CC[n+]1ccccc1/C=C/c1ccc(N(C)C)cc1 | -9% | 32µM* | . | . | . | ?
COc1ccccc1C(=O)N[C@@H]1c2ccccc2C2(CCN(Cc3cnn(C)c3C)CC2)[C@H]1O | . | 0% | . | . | . | .
CS(=O)(=O)NNC(=O)CN1C(=O)C2C3C=CC(C3)C2C1=O (centres undefined) | -2% | 4% | -3% | 0.032µM* | -15% | 1%
O=C(N/N=C/c1cc([N+](=O)[O-])ccc1O)c1cc(-c2ccccc2)nc2ccccc12 | -11% | ? | 0% | -5% | 41%[10 µM] | 6%
Cc1nn(C)c(C)c1CN(C)S(=O)(=O)c1ccc(F)cc1 | -3% | 1% | 1% | -30% | -13%[1.9 µM] | -2%
Cc1cc(C)n2nc(SCc3nnc(SCc4ccccc4Cl)s3)nc2n1 | 5% | -1%[38.3 µM] | -1% | -23% | 14%[10 µM] | 1%
Cc1sc2ncn(CCn3cnc4sc(C)c(C)c4c3=O)c(=O)c2c1C | -2% | -1% | -2% | 0.45µM* | 6% | 1%
CCOc1cccc(/C=C(/C#N)c2nc3ccccc3[nH]2)c1OCC(=O)O | 8% | 0% | . | . | . | -4%
CCn1c(Oc2ccc(F)cc2)nc2c1c(=O)n(C)c(=O)n2C | -8% | 0% | 2% | 11µM* | -32% | 0%
CC(C)(C)N1C(=O)[C@@H]2[C@H]3C(=CC[C@H]2C1=O)C(=O)[C@H]1O[C@H]1[C@H]3O | -3%[15.3 µM] | . | 1%[10.1 µM] | . | 5.6µM* | .
